# According to PubChem BioAssay:
# Activity calls are given as the source filed them.
# Tests used:
# [1] = optical density shifts of acrAB sulA E. coli – strain DRC41, OD650, 48 h, E. coli filamentation inducer project, primary screen (AID 1152); conditions: higher = more signal, called active from +8 up or from −8 down;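 note: E. coli MC1000 strain DRC41 lacking acrAB efflux pump and sulA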
# [2] = probe aLefty1 binding on compound microarray – biochemical, small-molecule microarray, 635/667 nm fluorescence, primary screen (AID 1153); conditions: higher = more signal;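 note: score merges spot fluorescence with signal-to-noise ratio from the scanned slide images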
# [3] = plasmodial surface anion channel blockers, osmotic lysis – cell-based, P. falciparum Indochina, OD700, 1 h, primary screen (AID 1154); conditions: P. falciparum Indochina infected RBC osmotic lysis, higher = more signal, called active from +8 up or from −8 down
# [4] = plasmodial surface anion channel blockers, osmotic lysis – cell-based, P. falciparum Indochina, OD700, 2 h, primary screen (AID 1155);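 note: lysis reports solute entry through the parasite surface anion channel PSAC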; conditions: P. falciparum Indochina infected erythrocytes, higher = more signal, called active from +8 up or from −8 down
# [5] = changes in parasitized red cell lysis, either direction – P. falciparum Indochina, OD700, 3 h, PSAC antagonist project, primary screen (AID 1156); conditions: P. falciparum-infected erythrocytes, osmotic lysis, higher = more signal, called active from +8 up or from −8 down
# [6] = plasmodial surface anion channel blockers, osmotic lysis – cell-based, P. falciparum Indochina, OD700, 18 h, primary screen (AID 1157); conditions: P. falciparum Indochina infected erythrocytes, osmotic lysis OD700, 18 h; higher = more signal, called active from +8 up or from −8 down
# [7] = S6 kinase pathway phospho-S6 level changes – cell-based, A549, cytoblot, luminescence, serum-stimulated, primary screen (AID 1158); conditions: 5 h, higher = more signal;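 note: serum-stimulated A549 lung adenocarcinoma cells; signal is phosphorylated S6 detected by cytoblot immunostaining with HRP secondary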
# [8] = target: NADPH oxidase 2 (Homo sapiens) (UniProt P04839); test: compounds shifting NOX2 Amplex Red fluorescence – cell-based, HEK293-NOX2, PMA-stimulated, NOX inhibitor project, primary screen (AID 1159); conditions: 45 min, higher = more signal, called active from +8 up or from −8 down; note: test concentration not given here
# [9] = target: NADPH oxidase 4 (Homo sapiens) (UniProt Q9NPH5); test: compounds shifting NOX4 Amplex Red fluorescence – cell-based, HEK293-NOX4, tetracycline-induced, NOX inhibitor project, primary screen (AID 1160); conditions: HEK293-NOX4, Amplex Red H2O2 fluorescence, 45 min; higher = more signal, called active from +8 up or from −8 down
# [10] = target: NADPH oxidase 5 (Homo sapiens) (UniProt Q96PH1); test: compounds shifting NOX5 Amplex Red fluorescence – cell-based, HEK293-NOX5, NOX inhibitor project, primary screen (AID 1161); conditions: HEK293-NOX5, ionomycin, 45 min, higher = more signal
# [11] = compound effects on lung adenocarcinoma cell viability – A549, calcein-AM fluorescence, 48 h, basal, profiling panel (AID 1162); conditions: higher = more signal; note: test concentration not given here
# [12] = compound effects on differentiated 3T3-L1 adipocyte viability – cell-based, 3T3-L1 adipocytes, calcein-AM fluorescence, 48 h, basal, profiling panel (AID 1163); conditions: 3T3-L1 adipocytes viability, higher = more signal; note: test concentration not given here
# [13] = compound effects on hepatocellular carcinoma cell viability – HepG2, calcein-AM fluorescence, 48 h, basal, profiling panel (AID 1164); conditions: higher = more signal; note: test concentration not given here
# [14] = compound effects on multiple myeloma cell viability – MM1S, calcein-AM fluorescence, 48 h, basal, profiling panel (AID 1165); conditions: higher = more signal; note: test concentration not given here
# [15] = calcein-AM signal in unstimulated myeloma cells – cell-based, calcein-AM fluorescence, 48 h, PK04 Diversity Set, profiling panel (AID 1166); conditions: RPMI8226 myeloma viability, higher = more signal;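 note: cells grown under basal conditions without added stimulus; test concentration not given here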
# [16] = JC-1 mitochondrial signal, unstimulated HepG2 cells – cell-based, JC-1 fluorescence, 24 h, 100 nL compound, profiling panel (AID 1167); conditions: HepG2 mitochondrial potential, higher = more signal; note: test concentration not given here
# [17] = JC-1 mitochondrial signal, unstimulated adipocytes – cell-based, JC-1 fluorescence, 3T3-L1 adipocytes, 24 h, 100 nL compound, profiling panel (AID 1168); conditions: JC-1 mitochondrial fluorescence, higher = more signal, called active from +8 up or from −8 down; note: test concentration not given here
# [18] = JC-1 mitochondrial signal, unstimulated myeloma cells – cell-based, JC-1 fluorescence, RPMI8226, 24 h, 100 nL compound, profiling panel (AID 1169); conditions: JC-1 mitochondrial potential fluorescence, higher = more signal; note: test concentration not given here
# [19] = JC-1 mitochondrial signal, unstimulated MM1S myeloma – cell-based, JC-1 fluorescence, 24 h, 100 nL compound, profiling panel (AID 1170); conditions: MM1S mitochondrial potential, higher = more signal; note: test concentration not given here
# [20] = resazurin metabolic signal in A549 cells – cell-based, resazurin fluorescence, 24 h, PK04 Diversity Set, profiling panel (AID 1171); conditions: A549 viability, higher = more signal, called active from +8 up or from −8 down; note: test concentration not given here
# Sequence of NADPH oxidase 5 (Homo sapiens) (Q96PH1 whole entry, looked up): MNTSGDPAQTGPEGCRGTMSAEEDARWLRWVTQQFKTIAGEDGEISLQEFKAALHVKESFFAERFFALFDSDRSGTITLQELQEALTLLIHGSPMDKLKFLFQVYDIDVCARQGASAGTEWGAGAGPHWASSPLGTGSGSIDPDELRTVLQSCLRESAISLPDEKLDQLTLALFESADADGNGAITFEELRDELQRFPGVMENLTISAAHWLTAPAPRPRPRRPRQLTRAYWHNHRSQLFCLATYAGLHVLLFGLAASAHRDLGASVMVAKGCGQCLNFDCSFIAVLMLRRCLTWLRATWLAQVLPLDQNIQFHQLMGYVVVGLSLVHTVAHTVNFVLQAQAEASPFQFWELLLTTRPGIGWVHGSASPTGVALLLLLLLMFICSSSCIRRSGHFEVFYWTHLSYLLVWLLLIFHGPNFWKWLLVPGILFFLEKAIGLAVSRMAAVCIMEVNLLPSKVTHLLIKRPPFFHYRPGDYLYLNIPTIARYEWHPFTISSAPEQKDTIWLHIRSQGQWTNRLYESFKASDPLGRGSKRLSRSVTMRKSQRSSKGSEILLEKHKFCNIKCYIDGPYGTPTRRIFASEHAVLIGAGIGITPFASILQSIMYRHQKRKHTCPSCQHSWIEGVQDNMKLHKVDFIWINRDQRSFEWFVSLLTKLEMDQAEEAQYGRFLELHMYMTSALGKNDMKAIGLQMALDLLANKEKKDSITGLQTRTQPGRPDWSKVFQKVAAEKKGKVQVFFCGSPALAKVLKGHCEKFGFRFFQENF
# Sequence of NADPH oxidase 4 (Homo sapiens) (Q9NPH5 whole entry, looked up): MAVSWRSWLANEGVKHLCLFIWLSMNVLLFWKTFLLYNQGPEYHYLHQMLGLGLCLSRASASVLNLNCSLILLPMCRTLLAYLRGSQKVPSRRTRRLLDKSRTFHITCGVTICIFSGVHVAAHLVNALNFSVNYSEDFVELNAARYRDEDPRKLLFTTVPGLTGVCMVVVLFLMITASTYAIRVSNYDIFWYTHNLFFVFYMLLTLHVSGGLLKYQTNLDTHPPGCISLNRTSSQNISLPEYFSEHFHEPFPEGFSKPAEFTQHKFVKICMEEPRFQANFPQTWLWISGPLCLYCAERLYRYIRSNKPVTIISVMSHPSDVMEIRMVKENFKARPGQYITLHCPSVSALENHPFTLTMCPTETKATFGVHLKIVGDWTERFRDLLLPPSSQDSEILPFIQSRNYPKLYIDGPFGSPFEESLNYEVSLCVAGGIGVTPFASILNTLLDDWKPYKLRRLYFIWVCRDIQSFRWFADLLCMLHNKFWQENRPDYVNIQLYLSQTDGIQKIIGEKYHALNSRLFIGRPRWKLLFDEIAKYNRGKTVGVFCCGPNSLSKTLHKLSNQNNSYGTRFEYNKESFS
# Sequence of NADPH oxidase 2 (Homo sapiens) (P04839 whole entry, looked up): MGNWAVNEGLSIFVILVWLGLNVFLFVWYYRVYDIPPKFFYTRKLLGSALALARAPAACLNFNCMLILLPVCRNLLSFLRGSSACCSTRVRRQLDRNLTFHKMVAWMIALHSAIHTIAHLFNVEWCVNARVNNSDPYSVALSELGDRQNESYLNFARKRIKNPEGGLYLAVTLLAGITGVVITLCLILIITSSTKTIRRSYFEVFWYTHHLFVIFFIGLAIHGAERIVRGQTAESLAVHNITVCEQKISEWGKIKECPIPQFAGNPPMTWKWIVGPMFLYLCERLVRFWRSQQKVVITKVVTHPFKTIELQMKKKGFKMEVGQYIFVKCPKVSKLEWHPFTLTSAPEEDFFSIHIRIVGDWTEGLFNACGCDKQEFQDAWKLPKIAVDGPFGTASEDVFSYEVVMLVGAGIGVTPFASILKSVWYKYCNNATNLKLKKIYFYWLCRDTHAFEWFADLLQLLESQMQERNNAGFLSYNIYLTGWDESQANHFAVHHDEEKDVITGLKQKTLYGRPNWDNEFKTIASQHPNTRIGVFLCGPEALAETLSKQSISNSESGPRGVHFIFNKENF
Structure (SMILES),z-score [1],composite z-score [2],z-score [3],z-score [4],z-score [5],z-score [6],z-score [7],z-score [8],z-score [9],z-score [10],z-score [11],z-score [12],z-score [13],z-score [14],z-score [15],z-score [16],z-score [17],z-score [18],z-score [19],z-score [20]
CN(C)CCCCCCNC(=O)[C@@H]1C[C@@H]2C(=O)N[C@@H](CCCCN)C(=O)N2[C@@H]1c1ccc(O)cc1,0.724 (inactive),3.1,0.983 (inactive),-0.111 (inactive),2.87 (inactive),-1.88 (inactive),1.32,-0.0284 (inactive),0.901 (inactive),1.13,1.4,0.576,-0.521,0.56,-0.345,-0.695,-0.625 (inactive),-0.273,-1,-0.3 (inactive)
C=C(COC)C(=O)CC[C@H](OC(C)=O)c1ccc(OCCO)cc1,1.5 (inactive),-0.0984,4.92 (inactive),-1.68 (inactive),1.91 (inactive),-1.85 (inactive),0.534,-2.84 (inactive),-1.63 (inactive),-2.22,-0.522,1.72,-0.974,-2.6,-0.887,0.692,-0.213 (inactive),-0.0964,1.3,0.0933 (inactive)
[N-]=[N+]=NC[C@H](Cc1ccccc1)NC(=O)c1ccccc1,1.44 (inactive),0.0606,0.0465 (inactive),0.872 (inactive),0.264 (inactive),0.432 (inactive),-0.282,0.192 (inactive),-0.441 (inactive),0.122,0.431,0.474,0.611,0.357,0.661,0.581,0.219 (inactive),-0.0299,0.171,1.19 (inactive)
CC(C)(C)OC(=O)CC[C@]12N=C(c3ccc(OCCCO)cc3)O[C@H]1c1ccccc1N(Cc1ccccc1)C2=O,0.617 (inactive),0.848,27 (active),28.2 (active),4.42 (inactive),2.09 (inactive),0.34,3.89 (inactive),0.102 (inactive),-1.71,0.413,0.709,0.909,-2.74,-4.27,0.0521,1.16 (inactive),-1.2,-0.0831,1.66 (inactive)
CCOC(=O)C1=CCC(c2ccco2)N(S(=O)(=O)c2ccc(C)cc2)C1 (stereo not given),0.323 (inactive),0.247,9.57 (active),1.24 (inactive),0.252 (inactive),0.731 (inactive),0.406,-0.176 (inactive),-1.26 (inactive),0.758,-0.373,0.279,0.34,-2.93,-1.64,-0.843,-1.32 (inactive),0.733,-2.11,0.326 (inactive)
Cc1nc2cc(Br)ccc2c(=O)n1Cc1cccc(O)c1,0.685 (inactive),-0.216,0.73 (inactive),0.368 (inactive),0.136 (inactive),0.377 (inactive),-0.257,-0.763 (inactive),-0.191 (inactive),-0.302,-0.508,-0.396,0.454,-0.301,0.244,-0.0434,1.62 (inactive),-0.536,-0.432,0.246 (inactive)
COc1ccc([Si](C)(C)[C@@H]2[C@@H](CCn3cc([C@H](O)c4ccccc4)nn3)O[C@]3(C(=O)N(c4ccccc4)c4ccccc43)[C@H]2C)cc1,0.424 (inactive),-0.348,3.15 (inactive),-1.51 (inactive),3.03 (inactive),-1.63 (inactive),0.751,-0.0239 (inactive),0.276 (inactive),0.506,-0.985,1.98,-2.22,-1.18,-3.91,1.63,0.177 (inactive),-0.973,-0.681,-2.3 (inactive)
CO[C@H]1O[C@H](CO)[C@@H](OC(=O)Nc2cccc(F)c2)[C@H](OC(=O)Nc2ccccc2-c2ccccc2)[C@H]1OC(=O)Nc1ccccc1-c1ccccc1,-0.732 (inactive),0.302,4.41 (inactive),1.22 (inactive),-2.85 (inactive),0.937 (inactive),-0.309,-5.73 (inactive),-1.02 (inactive),-1.21,-4.26,0.737,-4.76,-3.44,-4.3,0.0525,0.461 (inactive),-0.936,-1.88,-6.1 (inactive)
CN1C(=O)C2C=CC(C(O)c3cc(C(F)(F)F)cc(C(F)(F)F)c3)N(Nc3ccccc3)C2C1=O (stereo not given),-1.07 (inactive),0.0341,0.277 (inactive),0.301 (inactive),-0.753 (inactive),0.797 (inactive),-0.77,-1.59 (inactive),-4.95 (inactive),-1.99,-1.53,-1.36,-0.78,-0.239,-0.683,-1.09,-0.551 (inactive),-0.222,0.333,0.672 (inactive)
